Experimental data: PubChem BioAssay (NCI)
This is part of a sample that, as a whole, favours compounds with a hit. Of some 79,000 tested, about 15% had one in any assay. A number with no mark means an inactive call. Calls of active or inactive are those of the source. No stated cut-off is given here; in the data, active means growth inhibition above about 70%; inactive means the rest.

Experiments:
[1] = NCI Yeast Anticancer Drug Screen. Data for the rad50 strain (AID 155);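 further: 0% = growth of vehicle-only cultures of the same strain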; details: S. cerevisiae rad50 strain growth inhibition, hits give high values
Outline: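 Relative growth inhibition (compound vs vehicle) was measured in yeast with a defined repair-gene alteration.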

[2] = NCI Yeast Anticancer Drug Screen. Data for the mec2-1 strain (AID 157); details: S. cerevisiae mec2-1 strain, hits give high values
Outline: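 Test agents were screened against the mec2-1 yeast strain, with defined DNA repair or cell cycle alteration. Growth was scored as inhibition against vehicle-only controls.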

[3] = NCI Yeast Anticancer Drug Screen. Data for the sgs1 mgt1 strain (AID 161);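 further: 0% = growth of cultures given vehicle only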; details: S. cerevisiae sgs1 mgt1 strain, hits give high values
Outline: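 Read-out: growth inhibition vs vehicle controls. Cells: mutant yeast strain deficient in DNA damage repair.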

[4] = NCI Yeast Anticancer Drug Screen. Data for the cln2 rad14 strain (AID 165);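 further: 0% = growth equal to vehicle treated cultures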; details: S. cerevisiae cln2 rad14 strain, hits give high values
Outline: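 Growth of compound-exposed yeast (cln2 rad14 genotype) measured and expressed as inhibition relative to vehicle.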

[5] = NCI Yeast Anticancer Drug Screen. Data for the bub3 strain (AID 167); details: S. cerevisiae bub3 mutant strain, hits give high values
Outline: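 Screening used yeast with an engineered genetic alteration affecting cell cycle control. Compound-exposed cultures were compared with vehicle cultures, and reduced growth was taken as inhibition.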

[6] = NCI Yeast Anticancer Drug Screen. Data for the mlh1 rad18 strain (AID 175); details: S. cerevisiae mlh1 rad18 strain growth inhibition, hits give high values
Outline: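 In this whole-cell yeast screen, a strain with altered DNA damage repair is challenged with compound, and its growth is measured against matched vehicle-treated controls.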

[7] = at 5.0 µM (retest, dose inferred, filed as 0.5)
[8] = at 50.0 µM (retest, dose inferred, filed as 5.0)

Compound | growth inhibition [1, 7] [%] | growth inhibition [1, 8] | growth inhibition ([1]; at 50.0 µM) | growth inhibition [2, 7] [%] | growth inhibition [2, 8] | growth inhibition ([2]; at 50.0 µM) | growth inhibition [3, 7] [%] | growth inhibition [3, 8] | growth inhibition ([3]; at 50.0 µM) | growth inhibition [4, 7] [%] | growth inhibition [4, 8] | growth inhibition ([4]; at 50.0 µM) | growth inhibition [5, 7] | growth inhibition [5, 8] | growth inhibition ([5]; at 50.0 µM) | growth inhibition [6, 7] [%] | growth inhibition [6, 8] | growth inhibition ([6]; at 50.0 µM)
CCCCCCCC/C=C\CCCCCCCC(=O)NCC[N+](C)(C)C | 48 | 99% (active) | 99.2% (active) | 17 | 100% (active) | 99.7% (active) | 53 | 99% (active) | 99.7% (active) | 10 | 99% (active) | 97.4% (active) | 83% (active) | 100% (active) | 99.3% (active) | 10 | 99% (active) | 99.5% (active)
O=C(O)CSc1cc2c3ccccc3sc2c2ccccc12 | 16 | 96% (active) | 96.3% (active) | 14 | 97% (active) | 97.8% (active) | 11 | 97% (active) | 98.5% (active) | 4 | 96% (active) | 93.8% (active) | 8% | 94% (active) | 79.7% (active) | 12 | 97% (active) | 98.1% (active)
O=C1COCC(=O)OCCOCCSCCOCCO1 | 5 | 11% | -4.6% | 0 | 5% | -1.2% | 1 | 1% | -7% | 4 | 41% | 37.2% | -4% | 4% | 8.75% | 8 | 15% | 7.75%
C=C(Br)COc1ccc2c(C)cc(=O)oc2c1 | 38 | 39% | 67.5% | 35 | 32% | 25.7% | 42 | 47% | 75.2% (active) | 38 | 32% | 36% | 45% | 43% | 68.8% | 49 | 51% | 49.8%
CC(C)=CCc1c(O)cc(O)c2c1OC(c1ccc(O)cc1)C(O)C2=O (configuration not stated) | -9 | 98% (active) | 93.2% (active) | 1 | 99% (active) | 94% (active) | -4 | 99% (active) | 93.8% (active) | 20 | 99% (active) | 91.5% (active) | 5% | 99% (active) | 92% (active) | -2 | 99% (active) | 92.5% (active)
CC(=O)Nc1ccc(-c2nnc(SCC(=O)Nc3ccc(Cl)cc3Cl)o2)cc1 | 1 | 30% | 89.4% (active) | -4 | 10% | 97.4% (active) | 2 | 8% | 94.9% (active) | 8 | 29% | 86.4% (active) | -3% | 22% | 97.7% (active) | 7 | 28% | 94.7% (active)
Cc1nc2ccc(N=Nc3c(O)ccc4ccccc34)cc2[nH]1 | -6 | 30% | 85.3% (active) | -7 | 20% | 77.1% (active) | 11 | 35% | 91.7% (active) | -12 | 17% | 72.3% (active) | -4% | 77% (active) | 86.2% (active) | -33 | 66% | 82.5% (active)
CC/C=C(\C)CC(C)O (configuration not stated) | -3 | 16% | 64.9% | -4 | 3% | 43.8% | -3 | 18% | 77.6% (active) | 1 | 9% | 59.7% | 1% | -5% | 57% | -3 | 8% | 54.9%
CC1(c2ccc(F)cc2)OC(=O)c2c1ccc1ccccc21 (configuration not stated) | -7 | 68% | 56.2% | -5 | 78% (active) | 42.8% | 0 | 81% (active) | 56.5% | -15 | 70% (active) | -2.35% | -6% | 88% (active) | 72.6% (active) | -9 | 84% (active) | 29.5%
